# Test results published in PubChem BioAssay (NCATS).
# Results filed as inconclusive are left out. Activity calls are given as the source filed them. Unless noted, the call rests on the fitted dose curve; in most records, active means well fitted curve in the direction sought with a large enough effect; inconclusive means small, poorly fitted or top-dose-only effect, or another doubt; inactive means no such curve, though single readings can be large; an effect the other way counts as inactive or inconclusive.
# Key:
# [1] = AP1 Signaling Pathway (AID 357; active means well fitted curve in either direction with a large enough effect, not every such curve was filed as active;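 further: ME-180 reporter cells stimulated with EGF at its EC50 level; on the % scale 0 is the no-effect control and ±100 the full control effect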); conditions: ME-180 AP-1-bla reporter, EGF-induced, beta-lactamase ratio, 5 h; at 7.69 µM (top of the series) unless noted
# Summary of the method: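 Titration-series screen for positive or negative modulators of EC50 EGF-induced signaling in ME-180 cells carrying an AP-1-driven beta-lactamase reporter. After 5 hours at 37 degrees Celsius, CCF4 460nm/530nm emission ratio gave %Activity; AC50 values derived.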
# [2] = target: Cytochrome P450 1A2 (Homo sapiens) (UniProt P05177); test: p450-cyp1a2 (AID 410; calls by dose curve; further: potency means the concentration at half of the fitted maximal effect;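 on activity change, negative = inhibition: -100% = full effect of reference inhibitor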)
# Chain of Cytochrome P450 1A2 (Homo sapiens) (P05177 whole entry, looked up): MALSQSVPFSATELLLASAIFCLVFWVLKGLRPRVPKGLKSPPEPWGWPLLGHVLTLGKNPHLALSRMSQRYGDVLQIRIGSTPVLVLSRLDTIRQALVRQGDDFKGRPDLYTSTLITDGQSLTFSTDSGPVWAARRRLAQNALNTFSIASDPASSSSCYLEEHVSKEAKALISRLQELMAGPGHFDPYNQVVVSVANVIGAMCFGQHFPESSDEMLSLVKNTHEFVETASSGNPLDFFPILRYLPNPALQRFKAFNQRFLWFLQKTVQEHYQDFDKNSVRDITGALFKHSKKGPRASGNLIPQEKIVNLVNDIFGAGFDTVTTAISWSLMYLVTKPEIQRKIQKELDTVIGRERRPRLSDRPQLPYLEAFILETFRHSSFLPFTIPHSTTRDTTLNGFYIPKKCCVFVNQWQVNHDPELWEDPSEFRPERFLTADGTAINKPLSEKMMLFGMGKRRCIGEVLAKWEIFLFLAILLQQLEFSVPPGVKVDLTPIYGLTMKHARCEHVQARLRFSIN
# Summary of the method: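 Inhibition was calculated relative to 57 uM furafylline (full inhibition). The reaction used human CYP1A2 at 20nM with Luciferin-ME at its Km, 100uM, driven by an NADPH-regenerating system for 60 min at room temperature.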
# [3] = Stat Signaling Pathway (AID 446; active means well fitted curve in either direction with a large enough effect, not every such curve was filed as active;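 further: ME-180 cervical cancer cells given 40 pM IL-6 alongside compound; SIE-controlled beta-lactamase reporter measured as 460/530 nm FRET emission ratio; on the % scale 0 is the no-effect control and ±100 the full control effect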); conditions: ME-180 SIE beta-lactamase reporter, IL-6 stimulated, 5 h; at 7.69 µM (top of the series) unless noted
# Summary of the method: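 ME-180 SIE-bla cells; overnight plating; cpd + IL-6 40 pM, 5 h, 37 C; LiveBLAzer 2.5 h RT; 460/530 nm emission ratio. Normalized to 300 pM IL-6 and 125 nM JAK inhibitor controls.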
# [4] = target: Glucocorticoid receptor (Homo sapiens) (UniProt P04150); test: GR-GFP Redistribution (AID 450;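 active means compounds whose dose series gives a full or clear partial fitted curve of increased nuclear translocation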; further: potency means the concentration at half of the fitted maximal effect); conditions: U2OS GR-GFP nuclear translocation, laser cytometry, 2 h
# Chain of Glucocorticoid receptor (Homo sapiens) (P04150 whole entry, looked up, the tested form may be a part): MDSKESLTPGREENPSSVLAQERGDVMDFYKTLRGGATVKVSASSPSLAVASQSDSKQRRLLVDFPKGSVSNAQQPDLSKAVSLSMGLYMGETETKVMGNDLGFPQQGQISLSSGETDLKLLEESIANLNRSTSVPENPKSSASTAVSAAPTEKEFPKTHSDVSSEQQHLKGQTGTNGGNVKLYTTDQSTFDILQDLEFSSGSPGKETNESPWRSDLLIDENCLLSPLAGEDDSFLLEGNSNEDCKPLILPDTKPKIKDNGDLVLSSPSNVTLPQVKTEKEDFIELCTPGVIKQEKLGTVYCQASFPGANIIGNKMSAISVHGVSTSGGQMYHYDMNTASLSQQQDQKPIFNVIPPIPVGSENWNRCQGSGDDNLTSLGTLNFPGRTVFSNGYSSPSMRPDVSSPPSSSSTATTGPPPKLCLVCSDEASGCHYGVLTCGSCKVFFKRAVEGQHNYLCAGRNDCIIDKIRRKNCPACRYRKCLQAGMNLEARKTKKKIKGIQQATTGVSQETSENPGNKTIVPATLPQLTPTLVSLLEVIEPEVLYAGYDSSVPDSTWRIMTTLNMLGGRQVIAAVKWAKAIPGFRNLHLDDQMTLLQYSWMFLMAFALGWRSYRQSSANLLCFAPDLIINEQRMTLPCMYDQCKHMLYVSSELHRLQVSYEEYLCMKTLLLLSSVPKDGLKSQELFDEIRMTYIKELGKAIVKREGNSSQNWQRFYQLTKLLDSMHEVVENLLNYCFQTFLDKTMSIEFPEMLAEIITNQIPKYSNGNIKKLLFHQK
# [5] = target: Glucocorticoid receptor (Homo sapiens) (UniProt P04150); test: GR-EFC Redistribution (AID 451; calls by dose curve; further: potency means the concentration at half of the fitted maximal effect); conditions: CHO-K1 GR-EFC translocation, beta-gal luminescence, 2 h
# Summary of the method: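 CHO-K1 cells stably expressing nuclear-localized β-gal enzyme acceptor and GR fused C-terminally to the enzyme donor fragment; ligand-driven nuclear translocation restores β-gal by complementation. Compounds titrated up to 46 uM final, 2 h at 37 °C; luminescence read.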
# [6] = target: Mitogen-activated protein kinase 10 (Mus musculus) (UniProt Q61831); test: JNK3 AlphaScreen Assay (AID 530; active means well fitted curve in either direction with a large enough effect, not every such curve was filed as active;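 further: kinase came from lysate of stimulated human HepG2 cells; signal reports phosphorylation of biotinylated GST-cJun 1-79 at Ser73 with 10 µM ATP; on the % scale 0 is the no-effect control and ±100 the full control effect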)
# Summary of the method: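 JNK3 came from HepG2 lysates pre-activated with IL-1beta and TNF-alpha and phosphorylated biotinylated GST-cJun (1-79) at 10 uM ATP, pH 7.6, room temperature. Compounds were titrated. AlphaScreen signal used anti-phospho-cJun (Ser73) antibody.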
# [7] = target: 3',5'-cyclic-AMP phosphodiesterase 4B (Homo sapiens) (UniProt Q07343); test: qHTS Assay for Inhibitors of PDE-IV (AID 607; active means well fitted activation curve with a large enough effect in the main read-out, with a control signal flat, not every such curve was filed as active; further: % of control where 0% means no effect)
# Chain of 3',5'-cyclic-AMP phosphodiesterase 4B (Homo sapiens) (Q07343 whole entry, looked up): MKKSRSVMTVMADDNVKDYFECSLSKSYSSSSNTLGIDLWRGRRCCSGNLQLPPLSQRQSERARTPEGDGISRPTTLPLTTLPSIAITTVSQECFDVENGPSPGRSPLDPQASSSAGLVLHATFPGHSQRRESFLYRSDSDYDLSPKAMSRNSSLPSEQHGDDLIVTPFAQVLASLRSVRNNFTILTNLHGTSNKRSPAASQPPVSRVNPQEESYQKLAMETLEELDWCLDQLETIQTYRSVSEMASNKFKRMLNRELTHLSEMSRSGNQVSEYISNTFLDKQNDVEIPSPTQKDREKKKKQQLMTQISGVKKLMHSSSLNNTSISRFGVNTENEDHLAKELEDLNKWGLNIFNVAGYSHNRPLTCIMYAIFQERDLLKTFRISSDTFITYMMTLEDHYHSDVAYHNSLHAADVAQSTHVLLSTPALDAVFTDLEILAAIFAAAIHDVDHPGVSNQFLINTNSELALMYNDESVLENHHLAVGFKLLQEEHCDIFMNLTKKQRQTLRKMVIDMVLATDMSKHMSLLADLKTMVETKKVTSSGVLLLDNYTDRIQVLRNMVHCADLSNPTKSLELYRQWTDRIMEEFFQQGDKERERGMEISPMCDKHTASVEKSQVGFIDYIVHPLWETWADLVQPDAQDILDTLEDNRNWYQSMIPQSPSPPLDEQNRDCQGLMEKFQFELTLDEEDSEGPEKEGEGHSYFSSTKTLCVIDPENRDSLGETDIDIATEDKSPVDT
# Summary of the method: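 ACTOne HEK293 cells carry a modified cAMP-gated CNG channel and express endogenous PDE4; plated 1000 cells/well, compounds up to 22.9 uM final. Membrane-potential dye fluorescence (ex 535/em 590) was read; parental cells received 10 uM forskolin + 100 uM RO 20-1724.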
# [8] = target: Cytochrome P450 3A4 (Homo sapiens) (UniProt P08684); test: qHTS Assay for Activators of Cytochrome P450 3A4 (AID 885); further: nearly all actives have a fitted effect of over 65% in size
# Chain of Cytochrome P450 3A4 (Homo sapiens) (P08684 whole entry, looked up): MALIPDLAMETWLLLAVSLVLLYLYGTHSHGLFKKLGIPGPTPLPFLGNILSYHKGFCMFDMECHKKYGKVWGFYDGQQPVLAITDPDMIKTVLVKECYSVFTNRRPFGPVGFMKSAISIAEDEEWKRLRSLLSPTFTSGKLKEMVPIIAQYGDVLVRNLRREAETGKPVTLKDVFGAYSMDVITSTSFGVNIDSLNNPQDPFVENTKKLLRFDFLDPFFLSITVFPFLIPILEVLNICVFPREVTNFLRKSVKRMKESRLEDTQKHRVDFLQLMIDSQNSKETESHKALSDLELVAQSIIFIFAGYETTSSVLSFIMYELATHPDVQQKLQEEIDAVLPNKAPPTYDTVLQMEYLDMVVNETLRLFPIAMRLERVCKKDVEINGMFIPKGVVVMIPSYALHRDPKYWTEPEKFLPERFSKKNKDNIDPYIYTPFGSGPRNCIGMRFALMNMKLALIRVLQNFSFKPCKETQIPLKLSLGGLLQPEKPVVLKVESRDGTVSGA
# Summary of the method: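 20nM CYP3A4 + 25uM Luciferin-PPXE (=KM), 200mM KPO4; cpd 10 min RT; NADPH regen, 60 min RT; stop w/ detection buffer, 20 min; luminescence. Normalized to 57 uM ketoconazole.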
# [9] = Confirmation and Secondary Assay for Modulators of Hemoglobin Beta Chain Splicing at IVS2 654 locus (AID 910);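 further: per-well total GFP intensity by laser scanning cytometry after 2-day treatment; % of control where 0% means no effect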
# Summary of the method: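 HeLa cells stably carrying EGFP interrupted by mutant beta-globin IVS2-654 intron (CMV-driven) were treated with compound for 2 days at 37C; corrected splicing was scored as total peak GFP intensity per well (488 nm excitation, 500-520 nm emission).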
# [10] = Confirmation and Secondary Assay for Modulators of Hemoglobin Beta Chain Splicing at IVS2 705 locus (AID 930);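 further: HeLa cells stably expressing the EGFP-705 splicing reporter; % of control where 0% means no effect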
# Summary of the method: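 Restored EGFP fluorescence after 2-day compound exposure reports splicing correction in IVS2-705 EGFP reporter HeLa cells; positive control was 500 nM splice-blocking PNA oligo. Signal measured as well total peak GFP intensity (488 nm excitation).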
# [11] = qHTS Assay for Lipid Storage Modulators (AID 1519; calls by dose curve); conditions: Drosophila S3 cells, BODIPY lipid droplet/cell ratio, laser cytometry, cells loaded with oleic acid; for activity change, negative = inhibition: at 57.5 µM (top of the series)
# Summary of the method: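 Cells seeded at 5,000 per well were treated with compounds over a concentration series and loaded with oleic acid (400 uM, as added). Lipid droplet fluorescence (488 nm excitation, 500-530 nm channel) was read by laser-scanning cytometry and normalized to 20 uM Triacsin C.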
# [12] = target: Ubiquitin carboxyl-terminal hydrolase 1 (Homo sapiens) (UniProt O94782); test: Inhibitors of USP1/UAF1: Pilot qHTS (AID 504865); further: nearly all actives have a fitted effect of over 35% in size; further: potency means the concentration at half of the fitted maximal effect
# Chain of Ubiquitin carboxyl-terminal hydrolase 1 (Homo sapiens) (O94782 whole entry, looked up): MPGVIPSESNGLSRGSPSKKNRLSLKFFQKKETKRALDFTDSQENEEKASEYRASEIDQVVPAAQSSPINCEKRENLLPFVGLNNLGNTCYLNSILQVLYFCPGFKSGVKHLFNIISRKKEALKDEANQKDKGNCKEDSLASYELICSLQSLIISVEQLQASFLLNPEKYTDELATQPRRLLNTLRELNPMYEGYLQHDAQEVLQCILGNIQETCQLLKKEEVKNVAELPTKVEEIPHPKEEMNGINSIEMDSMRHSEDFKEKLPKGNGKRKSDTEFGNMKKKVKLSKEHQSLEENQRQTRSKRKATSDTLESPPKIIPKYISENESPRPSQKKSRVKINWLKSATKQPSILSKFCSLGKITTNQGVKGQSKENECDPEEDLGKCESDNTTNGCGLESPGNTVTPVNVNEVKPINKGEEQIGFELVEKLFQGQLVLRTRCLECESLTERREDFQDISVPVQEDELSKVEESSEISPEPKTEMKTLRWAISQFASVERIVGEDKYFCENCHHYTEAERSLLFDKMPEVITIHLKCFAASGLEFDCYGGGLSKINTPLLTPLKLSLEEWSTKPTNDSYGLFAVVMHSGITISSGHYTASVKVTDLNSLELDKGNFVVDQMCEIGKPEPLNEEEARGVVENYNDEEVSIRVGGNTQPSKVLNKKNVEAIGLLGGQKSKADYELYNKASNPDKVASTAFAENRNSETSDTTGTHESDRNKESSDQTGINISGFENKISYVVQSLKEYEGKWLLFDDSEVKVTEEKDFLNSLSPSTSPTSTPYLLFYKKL
# Summary of the method: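 Deubiquitinase activity followed as kinetic rhodamine fluorescence release from 150 nM Ub-Rho. 1 nM USP1/UAF1 with compound, after 15 min room-temperature preincubation, in HEPES pH 7.8 buffer containing TCEP, EDTA, BSA and Tween-20.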
# [13] = Primary qHTS for small molecule stabilizers of the endoplasmic reticulum resident proteome: Secreted ER Calcium Modulated Protein (SERCaMP) assay (AID 1508630); further: on the % scale 0 is the no-effect control and ±100 the full control effect
# Summary of the method: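 GLuc-SERCaMP-expressing SH-SY5Y cells, pretreated 16 h with compound, are challenged with thapsigargin to empty ER calcium stores; after 4 h, coelenterazine is added directly to the medium and luminescence is imaged.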
# [14] = target: Lysosomal acid glucosylceramidase (Homo sapiens) (UniProt P04062); test: Glucocerebrosidase-p2 (AID 348; in the data active means potency below about 10 µM; further: potency means the concentration at half of the fitted maximal effect); conditions: purified GBA, blue fluorogenic substrate, 40 min
# Chain of Lysosomal acid glucosylceramidase (Homo sapiens) (P04062 whole entry, looked up): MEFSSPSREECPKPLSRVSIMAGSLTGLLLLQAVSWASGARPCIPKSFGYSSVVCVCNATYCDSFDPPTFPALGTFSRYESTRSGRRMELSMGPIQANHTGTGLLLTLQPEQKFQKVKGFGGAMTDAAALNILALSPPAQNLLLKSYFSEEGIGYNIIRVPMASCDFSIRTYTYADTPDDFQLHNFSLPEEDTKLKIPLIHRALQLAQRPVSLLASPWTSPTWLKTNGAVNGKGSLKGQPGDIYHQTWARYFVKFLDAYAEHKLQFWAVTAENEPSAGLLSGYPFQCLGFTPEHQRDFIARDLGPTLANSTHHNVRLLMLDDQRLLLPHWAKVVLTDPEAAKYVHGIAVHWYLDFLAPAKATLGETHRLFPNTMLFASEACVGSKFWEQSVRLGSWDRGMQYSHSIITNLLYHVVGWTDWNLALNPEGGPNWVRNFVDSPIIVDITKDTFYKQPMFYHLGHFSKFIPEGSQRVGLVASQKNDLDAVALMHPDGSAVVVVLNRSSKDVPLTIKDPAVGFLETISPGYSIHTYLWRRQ
# Summary of the method: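 Compounds titrated from 0.6 nM upwards against 0.2 nM enzyme in pH 5.9 citric acid/KH2PO4, taurocholate, tween-20; blue fluorogenic substrate 80 uM, 40 min room temperature, stopped and read Ex 365/Em 440 for AC50.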
# [15] = NFAT Signaling Pathway (AID 444; active means well fitted curve in either direction with a large enough effect, not every such curve was filed as active); conditions: Jurkat NFAT-bla M1, carbachol, beta-lactamase ratio, 5 h; at 7.69 µM (top of the series) unless noted
# Summary of the method: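 Jurkat cells carrying an NFAT-driven β-lactamase reporter and co-transfected muscarinic M1 receptor were treated with compound plus carbachol (1 uM final, an EC50 level) for 5 h at 37 °C. CCF4 loading followed for 1 h at RT; 460/530 nm ratio gave %activity.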
# [16] = target: Cytochrome P450 2C9 (Homo sapiens) (UniProt P11712); test: qHTS Assay for Inhibitors and Substrates of Cytochrome P450 2C9 (AID 883); further: on the % scale 0 is the no-effect control and ±100 the full control effect; nearly all actives have a fitted effect of over 60% in size
# Chain of Cytochrome P450 2C9 (Homo sapiens) (P11712 whole entry, looked up): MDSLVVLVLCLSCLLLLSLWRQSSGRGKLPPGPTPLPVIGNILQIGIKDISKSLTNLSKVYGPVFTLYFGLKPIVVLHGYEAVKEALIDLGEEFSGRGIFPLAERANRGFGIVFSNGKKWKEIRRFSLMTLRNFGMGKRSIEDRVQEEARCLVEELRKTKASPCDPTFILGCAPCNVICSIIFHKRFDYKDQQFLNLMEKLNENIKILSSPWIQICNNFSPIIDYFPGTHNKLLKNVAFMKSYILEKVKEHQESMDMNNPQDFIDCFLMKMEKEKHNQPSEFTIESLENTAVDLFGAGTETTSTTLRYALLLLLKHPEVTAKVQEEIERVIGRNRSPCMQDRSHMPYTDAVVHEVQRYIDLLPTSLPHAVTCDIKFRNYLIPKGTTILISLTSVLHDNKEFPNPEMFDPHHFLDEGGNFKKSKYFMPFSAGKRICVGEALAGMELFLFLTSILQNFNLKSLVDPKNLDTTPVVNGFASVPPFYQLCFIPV
# Summary of the method: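 Human CYP2C9 (10nM) hydroxylated Luciferin-H (100uM, at its KM) to luciferin in 25mM KPO4. Compound was preincubated 10 min at 37C, then NADPH regeneration started a 60 min reaction at 37C. Luminescence was read after detection reagent, normalized to 57uM sulphaphenazole.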
# [17] = measured here: cell count channel max response
# [18] = measured here: lipid channel max response
Structure (SMILES),"activity change, negative = inhibition [1]",Potency [2],"activity, negative = inhibition [3]",Potency [4],Potency [5],Potency [6],Potency [7],Potency [8],Potency [9],outcome [10],"activity change, negative = inhibition [11]","max response [11, 17] [%]","max response [11, 18] [%]",Potency [12],outcome [13],Potency [14],"activity change, negative = inhibition [15]",Potency [16]
COc1ccc2[nH]cc(CCNc3ccnc(-c4cccc(NS(C)(=O)=O)c4)n3)c2c1,-8.22% (inactive),1.58 µM (active),-27.4% (inactive),> 46 µM (inactive),> 46 µM (inactive),inactive,inactive,inactive,inactive,inactive,8.87% (inactive),-1.88,5.22,inactive,inactive,–,–,–
COc1ccc(C(=O)N2CCC3(CCCN(C(c4ccccc4)c4ccccc4)C3)CC2)cc1,–,–,18.3% (inactive),–,> 46 µM (inactive),inactive,–,–,–,–,-5.74% (inactive),2.37,-2.89,–,inactive,> 11.4 µM (inactive),–,–
Cc1cccc(CNc2nc(-c3c(C)noc3C)nc3ccccc23)c1,–,–,-28.8% (inactive),> 46 µM (inactive),> 46 µM (inactive),inactive,–,–,inactive,inactive,11.8% (inactive),-6.95,4.27,–,inactive,> 11.4 µM (inactive),–,–
N#Cc1cccc(NC(=O)N2CC[C@@]3(CCCN(C(=O)c4cnccn4)C3)C2)c1,–,–,3.28% (inactive),–,> 46 µM (inactive),inactive,–,–,–,–,8.9% (inactive),14.7,23.6,–,inactive,> 11.4 µM (inactive),12.8% (inactive),–
COCCNc1nc(-c2ccccc2C)nc2ccccc12,–,1.26 µM (active),5.05% (inactive),> 46 µM (inactive),> 46 µM (inactive),inactive,inactive,inactive,inactive,inactive,7.59% (inactive),3.47,22.3,–,inactive,–,-2.48% (inactive),–
CS(=O)(=O)c1ccc(Cn2c3c(c4cc(F)cc(F)c42)CCC[C@H]3CC(=O)O)cc1,–,inactive,–,> 46 µM (inactive),> 46 µM (inactive),inactive,–,inactive,–,–,-2.09% (inactive),15,14.3,–,inactive,–,–,inactive
CCCCCCCCCCCCCC(=O)O[C@H](CC(=O)O)C[N+](C)(C)C,–,inactive,–,> 46 µM (inactive),> 46 µM (inactive),inactive,inactive,–,–,–,3.49% (inactive),-5.36,-2.97,79.4 µM (active),inactive,–,–,–
